Measurements reported in PubChem BioAssay (NCATS).
Activity calls are given as the source filed them. Calls follow the shape of the dose curve; as a rule, active = well fitted inhibition curve with a large enough effect; inconclusive = small, poorly fitted or top-dose-only effect; inactive = no such curve, though single readings can be large or run the other way.

Biological target: Pyruvate kinase (Leishmania mexicana) (UniProt Q27686)
Test: qHTS Validation Assay for Inhibitors of Leishmania Mexicana Pyruvate Kinase (AID 945);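 also: 0% = DMSO only neutral control wells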
Details: purified L. mexicana pyruvate kinase, enzyme activity, E451W mutant enzyme; series mostly up to 57.5 µM; activity change, negative = inhibition: at the top concentration
Description: NIH Molecular Libraries Screening Centers Network [MLSCN]
NIH Chemical Genomics Center [NCGC]
PI names: Malcom Walkinshaw, Hugh Morgan and Linda Gilmore
University of Edinburgh, Edinburgh, UK
Species of Leishmania are responsible for a wide spectrum of diseases throughout the tropics and subtropics, ranging from self-healing ulcers to highly disfiguring lesions and serious, often lethal visceral diseases, such as kala-azar. In Leishmania spp. it has been shown that both sugar uptake and gluconeogenesis are necessary to synthesize sufficient hexose-phosphate required for the production of glycoconjugates and the intracellular polysaccharide mannan which are essential for both replication and virulence of the parasites. Therefore, most of the enzymes participating in glycolysis and gluconeogenesis are expected to be essential (Naderer et al., 2006). The assay described here targets pyruvate kinase from Leishmania mexicania (LmPYK) that was obtained as a highly purified preparation from the University of Edinburgh (E451W mutant was provided). A 1536 well assay protocol was set up and validated by screening the LOPAC library in triplicate as an eight point concentration-titration series using the qHTS platform developed at the NCGC.
NCGC Assay Protocol Summary:
Three uL of substrate mix (final concentrations, 50 mM imidazole pH 7.2, 50 mM KCl, 7 mM MgCl2, 0.5 mM PEP, 0.1 mM ADP, 0.01% Tween 20, 0.05% BSA) was dispensed into white solid medium binding Greiner 1536 well plates. 23 nL of compound were delivered by a pin tool and 1 uL of enzyme mix (final concentration, 0.2 nM LmPYK, 50 mM imidazole pH 7.2, 0.05% BSA) was added. Plates were covered with stainless steel gasket-lined lids and incubated at room temperature for 1 hour. Two uL of detection and kinase stop mix (PKLight, Lonza) was added, and luminescence read by a ViewLux (Perkin Elmer) at 2 second exposure/plate using 2x binning. Controls on each plate were as follows: column 1, sixteen-point titration (1:2 dilutions) in duplicate the LmPK activator LOPAC-C8145 beginning at 57 uM final concentration; column 2, sixteen-point titration (1:2 dilutions) in duplicate activator LOPAC-S4063 beginning at 57 uM final concentration; column 3, column 4 DMSO only. Data were normalized to the neutral control (column 3).

Chain of Pyruvate kinase (Leishmania mexicana) (Q27686 2-499 E452W): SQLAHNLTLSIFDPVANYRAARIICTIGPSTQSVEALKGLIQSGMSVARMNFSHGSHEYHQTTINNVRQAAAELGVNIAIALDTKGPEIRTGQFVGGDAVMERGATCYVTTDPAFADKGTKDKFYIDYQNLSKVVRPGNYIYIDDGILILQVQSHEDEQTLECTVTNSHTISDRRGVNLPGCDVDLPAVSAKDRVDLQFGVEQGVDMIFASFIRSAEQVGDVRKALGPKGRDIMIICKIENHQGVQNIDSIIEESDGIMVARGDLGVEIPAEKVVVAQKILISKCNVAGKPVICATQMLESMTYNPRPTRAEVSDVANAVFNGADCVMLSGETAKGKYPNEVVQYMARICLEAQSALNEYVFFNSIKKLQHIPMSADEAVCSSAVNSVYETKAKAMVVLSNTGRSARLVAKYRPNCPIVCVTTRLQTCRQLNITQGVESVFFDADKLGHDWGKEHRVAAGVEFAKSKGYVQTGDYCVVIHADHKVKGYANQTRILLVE

Activity change, negative = inhibition, inactive:
COC(=O)[C@](C)(N)Cc1ccc(O)cc1 8.63%
CC1(C)CCC(NC(=O)[C@H](N)CCC(=O)O)CC1 -10.4%
C=C[C@@]1(C)CC(=O)[C@@]2(O)[C@@]3(C)[C@H](O)CCC(C)(C)[C@@H]3[C@H](O)[C@H](OC(C)=O)[C@]2(C)O1 -9.35%
NC(N)=N[C@H](CCC(=O)O)C(=O)O 3.35%
COc1ccc2c(c1)CCC1C2CC[C@]2(C)[C@H](NCCCCCCN3C(=O)C=CC3=O)CC[C@@H]12 (stereo not given in full) 3.28%
Nc1ncnc2c1ncn2[C@@H]1CCCO1 -13.1%
C[C@H]1CN(S(=O)(=O)c2cccc3cnccc23)CCN1 -6.96%
COc1cc2c(cc1O)CC[C@@H]1[C@@H]2CC[C@@]2(C)[C@H](O)CC[C@H]12 19.7%
CNc1ncnc2c1ncn2[C@@H]1O[C@@H](CO)[C@H](O)[C@@H]1O -2.74%
CC[C@H](C)[C@@H]1O[C@]2(CC[C@@H]1C)C[C@H]1C[C@H](CC=C(C)[C@@H](O[C@H]3C[C@H](OC)[C@H](O[C@H]4C[C@H](OC)[C@H](O)[C@H](C)O4)[C@H](C)O3)[C@@H](C)C=CC=C3CO[C@@H]4[C@@H](O)C(C)=C[C@H](C(=O)O1)[C@@]34O)O2 -5.68%
C[C@H](O)[C@H](O)[C@@H]1CNc2nc(N)[nH]c(=O)c2N1 -7.57%
C#C[C@H](N)CCC(=O)O 5.27%
C[C@@H](C(=O)O)c1ccc(C[C@@H]2CCCC2=O)cc1 -9%
N[C@@H]1C=CC=C(C(=O)O)C1 5.09%
O[C@H](CN1CCN(c2cccc(Cl)c2)CC1)C(c1ccccc1)c1ccccc1 -2.34%
CCCC[C@]1(C2CCCC2)Cc2cc(OCC(=O)O)c(Cl)c(Cl)c2C1=O 4.53%
CCCCCCCCCCCCCCCC(=O)NC[C@@H](COP(=O)([O-])OCC[N+](C)(C)C)OCC -7.36%
C=C(C)[C@@H]1CC=C(C(=O)O)CC1 -13.7%
C=CCN1CCc2c(cc(O)c(O)c2Cl)[C@H](c2ccccc2)C1 -9.67%
CCCCC/C=C\C[C@H](O)/C=C\c1cccc(C[C@H](O)CCCCO)n1 -11.4%
Nc1nc(Cl)nc2c1ncn2[C@@H]1O[C@@H](CO)[C@@H](O)[C@H]1O 6.18%
O=C(O)CCC(=O)N1CCC[C@H]1C(=O)O -5.25%
NC[C@H](O)C1CCCCCCC1 -8.58%
CC1=C(C(=O)O)N2C(=O)[C@@H](NC(=O)[C@@H](N)C3=CCC=CC3)[C@@H]2SC1 25.8%
CSC(N)=NCCC[C@@H](N)C(=O)O 3.63%
O=C1OC(=O)[C@@H]2[C@@H]1[C@@H]1CC[C@H]2O1 1.65%
C[C@@H]1C[C@@H]2[C@H]3CCC4=CC(=O)C=C[C@]4(C)[C@]3(Cl)[C@@H](O)C[C@@]2(C)[C@@]1(O)C(=O)CO -9.65%
Cc1ccccc1/C=C\C1=NCCN1 17.2%
CN1CC[C@@]2(CCN3CCc4c(oc5ccccc45)[C@@H]3C2)N(C)C1=O -6.22%
NC(=S)NCCC[C@@H](N)C(=O)O 7.84%
CSc1nc(N)c2ncn([C@@H]3O[C@@H](COP(=O)(O)OP(=O)(O)O)[C@@H](O)[C@H]3O)c2n1 -20.9%
CCCCCCCCCCCCCCC/C=C\[C@H](O)[C@@H](NC(=O)CCCCCCCCCCCCC)OC (tested in a mixture with another compound) 0.686%
COc1c2c(nc3ccccc13)O[C@@H]([C@@](C)(O)CO)C2 -3.4%
C=C/C(C)=C/[C@]1(C)SC(=O)C(C)=C1O 4.62%
CC(C)(C)c1onc(OCP(=O)(O)O)c1C[C@@H](N)C(=O)O 3.94%
O=S(=O)(NCCNC/C=C\c1ccc(Br)cc1)c1cccc2cnccc12 7.69%
CN(C)C(=O)/N=N\C(=O)N(C)C -16.1%

outcome, inactive:
CCCC[S@@](=N)(=O)CC[C@@H](N)C(=O)O
CN1[C@@H]2CC[C@H]1CC(OC(=O)[C@@H](CO)c1ccccc1)C2 (stereo not given in full)
COC(=O)[C@H]1[C@H]2C[C@H]3c4[nH]c5ccccc5c4CCN3C[C@@H]2CC[C@@H]1O
